PubChem BioAssay AID1626 (SRMLSC, 2009)
Among all 220,000 compounds or so, about 2,000 (0.91%) were called active. Not shown: some 2% with an inconclusive outcome. No stated cut-off is given here; in the data, inconclusive means inhibition above about 80% without an active follow-up result; inactive means below that; test concentration not stated here. Only a sample is shown. Potency and affinity values are given separately.

test: M. tuberculosis H37Rv growth inhibitors, H37Rv strain (AID 1626); details: hits give high values, concentration not given here;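 further: bacteria incubated seven days before Alamar blue readout; 0% = bacteria only wells and 100% = bacteria with antibiotic wells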

SMILES	inhibition
CCC(C)(C)NC(=O)C(c1cccc(OC)c1)N(C(=O)c1ccn[nH]1)c1cccc(OC)c1 (stereo not given)	-8.88% (inactive)
COCCNC(=O)c1cn(C)c2ccc(S(=O)(=O)N(C)C3CCCCC3)cc2c1=O	-12% (inactive)
COc1ccc(S(=O)(=O)N(CC(=O)N2CCN(C)CC2)c2ccccc2)cc1OC	-11.1% (inactive)
CCC(CC)C1C(C#N)=C(N)Oc2cc(C)oc(=O)c21 (stereo not given)	-11.1% (inactive)
Cc1cc2nnc(SCC(=O)NCC3CCCO3)n2c2ccccc12 (stereo not given)	-6.93% (inactive)
Cc1ccc(-c2csc(/C(C#N)=C/Nc3ccccc3SC(F)(F)F)n2)c(C)c1	-7.14% (inactive)
COc1cc(C2c3c(oc4ccccc4c3=O)C(=O)N2Cc2cccnc2)cc(OC)c1OC (stereo not given)	1.59% (inactive)
CCN(C(=O)CN1c2ccccc2CC1C)c1c(N)n(Cc2ccccc2)c(=O)[nH]c1=O (stereo not given)	3.3% (inactive)
CC(=O)c1cccc(NC(=O)C2CC(=O)N(Cc3ccccc3)C2)c1 (stereo not given)	-1.4% (inactive)
CSc1nc2ccc(NC(=O)C3CC(=O)N(Cc4ccco4)C3)cc2s1 (stereo not given)	7.1% (inactive)
O=C(NNS(=O)(=O)c1ccccc1C(F)(F)F)c1cccc(S(=O)(=O)Nc2ccccc2Cl)c1	5.57% (inactive)
CC(C)CNS(=O)(=O)c1ccc(CCC(=O)N2CCN(c3ccccc3)CC2)cc1	0.62% (inactive)
Nc1c(C(=O)NCC2CCCO2)sc2nc3c(c(-c4ccco4)c12)CC/C3=C\c1ccco1 (stereo not given)	-3.62% (inactive)
O=[N+]([O-])c1cc(S(=O)(=O)Nc2ccccc2)ccc1N1CCN(c2ccc(O)cc2)CC1	3.41% (inactive)
O=[N+]([O-])c1cc(S(=O)(=O)C(F)(F)F)ccc1N1CCN(c2ccccc2)CC1	26.1% (inactive)
CC(C)c1nc2sc3c(NCc4ccccc4)ncnc3c2c2c1COC(C)(C)C2	-2.03% (inactive)
COc1ccc(C)cc1N/C(N)=N/c1nc(C)cc(C)n1	-4.57% (inactive)
Cc1ccc(N/C(N)=N/c2nc3c(c(=O)[nH]2)CCCC3)c(C)c1	6.84% (inactive)
S=C1NC2(CCCCC2)Cc2ccccc21	4.66% (inactive)
Cc1sc2nc(-c3cccnc3)[nH]c(=O)c2c1-c1ccccc1	-0.42% (inactive)

SMILES	inhibition
Cc1ccccc1/C=C1\CCCc2ccccc2C1=O	5.73% (inactive)
CC(C)(C)C(=O)/C=c1\[nH]c(=O)/c(=C\c2ccccc2F)s1	79.9% (inactive)
CC(C)(C)C(=O)/C=c1\[nH]c(=O)/c(=C\c2ccc(C#N)cc2)s1	75.3% (inactive)
CCc1ccc(/C=C(\C)C(=O)c2c(C)cc(C)[nH]c2=O)cc1	5.72% (inactive)
COc1cccc(/C=c2\s/c(=C/C(=O)c3ccc(C)cc3)[nH]c2=O)c1OC	17.8% (inactive)
COc1ccc(/C=C2\SC(c3ccc(C)cc3)=NC2=O)cc1OC	-10.8% (inactive)
COc1cc(/C=c2\s/c(=C\C(=O)C(C)(C)C)[nH]c2=O)cc(OC)c1OC	66.3% (inactive)
COc1ccc(C=C2C(=O)c3ccccc3C2=O)cc1O	1.77% (inactive)
Cc1ccc(C2NC(=O)CCC2[N+](=O)[O-])cc1 (stereo not given)	1.52% (inactive)
NS(=O)(=O)c1ccc(NC(=O)C(Sc2ccccc2)c2ccccc2)cc1 (stereo not given)	2.33% (inactive)
COc1cccc(CNC(=O)c2ccc3nc[nH]c3c2)c1	-1.98% (inactive)
O=C(COc1ccc(Br)cc1)NCc1cn2ccccc2n1	-2.73% (inactive)
NC1=NC(=O)/C(=C\C=C\c2ccccc2)S1	2.56% (inactive)
CCCOc1ccc(/C=N/NC(=O)C(C)Sc2ccccn2)cc1OCC (stereo not given)	4.45% (inactive)
Cc1cccc(/C=C2\CS/C(=C\c3cccc(C)c3)C2=O)c1	-5.7% (inactive)
COc1cccc(/C=c2\s/c(=C\C(=O)C(C)(C)C)[nH]c2=O)c1	8.13% (inactive)
Cc1cc(NC(=O)C(=O)c2cn(C)c3ccccc23)no1	-4.05% (inactive)
CCC(=O)Nc1cccc(C2=NOC3(C2)C[C@@H](C(N)=O)N(C(=O)C2(C)CC2)C3)c1 (stereo not given in full)	-7.53% (inactive)
O=C(COC(=O)c1ccc(Br)cc1)NCCN1C(=O)CSC1=O	-0.22% (inactive)
O=C(CN1C(=O)c2cccc3cccc1c23)Nc1ccccc1C(=O)NCc1ccco1	-8.25% (inactive)

SMILES	inhibition
COc1ccc(C2C(C(=O)Nc3ccc4c(c3)OCCO4)c3ccccc3C(=O)N2C)cc1 (stereo not given)	-5.2% (inactive)
CC1=C(C(=O)Nc2ccccc2C)C(c2cccs2)NC(=S)N1 (stereo not given)	-1.29% (inactive)
O=S(=O)(c1ccc(Cl)cc1)c1snnc1-c1ccccc1	-9.09% (inactive)
O=S(=O)(c1ccc(F)cc1)c1snnc1-c1ccccc1	-0.36% (inactive)
O=C(CNC(=S)N(Cc1ccccc1F)C1CCCCC1)NC1CC1	-3.6% (inactive)
O=C(Nc1ccc2sccc2c1)c1ccc(Cl)s1	59.4% (inactive)
O=C(O)/C=C/c1ccc([N+](=O)[O-])o1	7.14% (inactive)
Cc1ccc(/C=C/C(=O)Nc2ccc([N+](=O)[O-])cc2)o1	6.87% (inactive)
CCOC(=O)/C=c1\s/c(=C(\C#N)C(N)=O)n(-c2ccccc2)c1=O	2.26% (inactive)
COc1cc(/C=N/NC(=O)c2cnccn2)cc(OC)c1OC	-6.81% (inactive)
CC1(C)CCCC2=C1CC1C(=O)N(N)C(=O)C1C2 (stereo not given)	2.05% (inactive)
Cc1ccc(Nc2ccc(C(=O)O)cc2N)cc1	-7.86% (inactive)
Cc1ccc(Nc2ccccc2)cc1	6.23% (inactive)
c1ccc(Nc2cccc3c(Nc4ccccc4)cccc23)cc1	-3.47% (inactive)
Nc1ccccc1Nc1cccc(C(F)(F)F)c1	6.41% (inactive)
COc1ccc(Nc2ccc(OC)cc2)cc1	47% (inactive)
COc1ccc(Nc2cccccc2=O)cc1	1.3% (inactive)
FC(F)(F)c1nc2ccccc2nc1N/N=C/c1c(Cl)cccc1Cl	9.85% (inactive)
COCCN(C(=S)Nc1ccc(C)cc1C)C(C)c1ccco1 (stereo not given)	-7% (inactive)
CSc1ncccc1C(=O)OCC(=O)c1ccccc1Br	-4.85% (inactive)
